Test results: PubChem BioAssay (EPA / NIEHS)
Inconclusive results are not listed. The source holds several records for some structures; these can differ, active in one and inactive in another. Activity calls are given as the source filed them. How the source made its calls, unless noted: active means hit-call score of the fitted dose curve at least 0.9, where 1 is the maximum; inactive means score below 0.9.

Key:
[1] = read-out: Interleukin 17A (IL17A), IL17A (gene 3605); experiment: BSK_BT_xIL17A: BioMAP Diversity Plus: BT Assay for Interleukin 17A (IL17A) Biomarker Activity (AID 2284229); details: primary human B cells with PBMC
Summary of the method: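 Luminex xMAP quantification of secreted IL-17A after 24 h chemical exposure of a primary human B cell/PBMC co-culture. Signal increases fitted relative to DMSO negative control.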

[2] = read-out: Tumor necrosis factor (Homo sapiens) (UniProt P01375); experiment: BSK_BT_xTNFa: BioMAP Diversity Plus: BT Assay for Tumor necrosis factor alpha (TNF-alpha) Biomarker Activity (AID 2284230); details: primary human B cells with PBMC
Summary of the method: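 Compounds were added to a B cell plus PBMC co-culture, and after 24 h secreted TNF-alpha was quantified with Luminex xMAP technology, with responses fitted upward from the DMSO control.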

[3] = read-out: Vascular cell adhesion molecule 1 (VCAM1), VCAM1 (gene 7412); experiment: BSK_MyoF_VCAM1: BioMAP Diversity Plus: MyoF Assay for Vascular cell adhesion molecule 1 (VCAM1) Biomarker Activity (AID 2284231); details: primary human lung fibroblasts
Summary of the method: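 ELISA readout of VCAM-1 on human lung fibroblast cultures 24 hours after dosing, analyzed for signal gain relative to DMSO. Overt cytotoxicity was checked by sulforhodamine B total-protein staining in parallel cultures.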

[4] = read-out: Interleukin 17F (IL17F), IL17F (gene 112744); experiment: BSK_BT_xIL17F: BioMAP Diversity Plus: BT Assay for Interleukin 17F (IL17F) Biomarker Activity (AID 2284243); details: primary human B cells with PBMC
Summary of the method: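 Human B cells co-cultured with PBMC; secreted IL-17F quantified by LumineX xMAP 24 hours after chemical dosing. Activity fitted in the positive direction against DMSO negative control as baseline.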

[5] = read-out: Actin alpha 1 (ACTA1), ACTA1 (gene 58); experiment: BSK_MyoF_ACTA1: BioMAP Diversity Plus: MyoF Assay for Actin alpha 1 (ACTA1) Biomarker Activity (AID 2284244); details: primary human lung fibroblasts
Summary of the method: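 MyoF fibroblast system (human lung); a-SMA quantified via ELISA at 24 h; DMSO-normalised, gain-of-signal endpoint.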

[6] = read-out: Basic fibroblast growth factor (bFGF), FGF2 (gene 2247); experiment: BSK_MyoF_bFGF: BioMAP Diversity Plus: MyoF Assay for Basic fibroblast growth factor (bFGF) Biomarker Activity (AID 2284246); details: primary human lung fibroblasts
Summary of the method: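 Fibroblasts from human lung, 24 h dosing. bFGF by ELISA; gain of signal over DMSO.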

[7] = read-out: Collagen IV, COL4A1 (gene 1282); experiment: BSK_MyoF_CollagenIV: BioMAP Diversity Plus: MyoF Assay for Collagen IV Biomarker Activity (AID 2284247); details: primary human lung fibroblasts
Summary of the method: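 Lung fibroblasts (human primary) treated with chemicals were assayed after 24 h for Collagen IV using an ELISA, with DMSO serving as negative control and baseline for a positive-direction fit.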

[8] = TAMU_HCS_1.5hr_SingleDonor1434_Cytotoxicity: Cytotoxicity Assessment using High-content Screening (HCS) Fluorescent Imaging for the Texas A&M University (TAMU) 1.5-hr Human Induced Pluripotent Stem Cell (iPSC)-derived Cardiotoxicity Assay (AID 2284234; active means hit-call score of the fitted dose curve at least 0.9, where 1 is the maximum)
Summary of the method: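 Nuclear counts from Hoechst 33342 imaging define cytotoxicity here, with EC10 (10% cell-count loss relative to DMSO) as point of departure. iPSC cardiomyocytes received 0.2-100 uM test chemical in 0.5% DMSO for 1.5 h at 37 C.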

[9] = TAMU_PeakParms_SingleDonor1434_QT: Texas A&M University (TAMU) 1.5-hr Human Induced Pluripotent Stem Cell (iPSC)-derived Cardiomyocytes Calcium (Ca+2) Flux Assay for Cardiotoxicity: QT (decay-rise ratio) (AID 2284235; active means hit-call score of the fitted dose curve at least 0.9, where 1 is the maximum)
Summary of the method: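 Decay/rise ratio of calcium-flux fluorescence scored after 90 min exposure (37C) of donor 1434 iPSC cardiomyocytes to 0.2–100 uM (0.5% DMSO). Beat-cessation and severe-notch points removed; POD is EC05, a 5% rise over DMSO.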

[10] = CCTE_Mundy_HCI_Cortical_NOG_BPCount: CCTE's Neurite Outgrowth Assay in rat cortical cells for Branch Point Count, Mundy Lab (AID 2284237);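 on AC50: branch points counted about two days after chemical exposure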
Summary of the method: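 Measured 50.33 h after dosing, this morphology endpoint uses rat primary cortical cultures labelled for betaIII-tubulin. Branch points are quantified by high-content imaging, with DMSO as negative control and baseline.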

[11] = read-out: Monokine induced gamma interferon (MIG), CXCL9 (gene 4283); experiment: BSK_KF3CT_MIG: BioMAP Diversity Plus: KF3CT Assay for Monokine induced gamma interferon (MIG) Biomarker Activity (AID 2284248); details: primary human keratinocytes with fibroblasts
Summary of the method: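 Parallel cultures were stained with SRB (560 nm) to check cytotoxicity. MIG was quantified by ELISA in a primary human skin keratinocyte/fibroblast co-culture 24 h post-dosing, with gain of signal fitted relative to DMSO.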

[12] = read-out: Vascular cell adhesion molecule 1 (VCAM1), VCAM1 (gene 7412); experiment: BSK_BF4T_VCAM1: BioMAP Diversity Plus: BF4T Assay for Vascular cell adhesion molecule 1 (VCAM1) Biomarker Activity (AID 2284249); details: primary human bronchial epithelial cells with fibroblasts
Summary of the method: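 Cell-surface VCAM-1 quantified by ELISA after 24 h chemical exposure of human bronchial epithelial/dermal fibroblast co-cultures, with SRB staining in parallel wells for cytotoxicity; DMSO baseline, positive-direction fitting.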

[13] = read-out: Plasminogen activator inhibitor-1 (PAI1), SERPINE1 (gene 5054); experiment: BSK_KF3CT_PAI1: BioMAP Diversity Plus: KF3CT Assay for Plasminogen activator inhibitor-1 (PAI1) Biomarker Activity (AID 2284252); details: primary human keratinocytes with fibroblasts
Summary of the method: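 In this co-culture of primary human keratinocytes and foreskin fibroblasts, PAI-1 was measured by ELISA at 24 h and fitted upward from DMSO.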

[14] = read-out: Monocyte Chemoattractant Protein-1 (MCP1), CCL2 (gene 6347); experiment: BSK_IMphg_MCP1: BioMAP Diversity Plus: IMphg Assay for Monocyte Chemoattractant Protein-1 (MCP1) Biomarker Activity (AID 2284253); details: primary human endothelial cells with macrophages
Summary of the method: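 ELISA readout of MCP-1 at 24 hours in IMphg co-cultures of venular endothelial cells and macrophages, normalised to DMSO; parallel cultures stained with sulforhodamine B for overt cytotoxicity.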

[15] = read-out: Interleukin-8 (IL8), CXCL8 (gene 3576); experiment: BSK_KF3CT_IL8: BioMAP Diversity Plus: KF3CT Assay for Interleukin-8 (IL8) Biomarker Activity (AID 2284254); details: primary human keratinocytes with fibroblasts
Summary of the method: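 IL-8 by ELISA in primary human skin co-culture (keratinocytes plus fibroblasts) 24 h post-dose, DMSO as baseline. Cytotoxicity assessed in parallel by sulforhodamine B total-protein staining.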

[16] = CCTE_Mundy_HCI_Cortical_NOG_NeuronCount: CCTE's Neurite Outgrowth Assay in rat cortical cells for Neuron Count, Mundy Lab (AID 2284236; active means hit-call score of the fitted dose curve at least 0.9, where 1 is the maximum;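 further: neurons counted by imaging betaIII-tubulin and Hoechst stained cortical cells; cells exposed to compound for about 48 hours before fixation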)
Summary of the method: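 Read-out: neuron number by high-content imaging of betaIII-tubulin (Alexa Fluor-488) and Hoechst-labelled rat primary cortical cells.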

[17] = CCTE_Mundy_HCI_Cortical_Synap_Neur_Matur_NeuronCount: CCTE's Synaptogenesis and Neurite Maturation Assay in rat cortical cells for Neuron Count, Mundy Lab (AID 2284242; active means hit-call score of the fitted dose curve at least 0.9, where 1 is the maximum;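 further: hits reduce neuron count versus DMSO baseline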)
Summary of the method: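 Measured at DIV 12: fluorescently labelled neurons (Hoechst nuclei, MAP2) in rat primary cortical cultures, counted by high-content imaging. AraC suppressed glia from DIV 5; DMSO served as negative control.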

[18] = CCTE_Mundy_HCI_hNP1_Casp3_7: CCTE's Caspase-Glo 3/7 Assay in human neuroprogenitor cells for Apoptosis, Mundy Lab (AID 2284240)
Summary of the method: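 Luminescent caspase-3/7 readout, 26.5 h post-dose, in human neural progenitor cells from WA09 embryonic stem cells. Cells grew 40–44 h at 37 °C, 5% CO2 before chemical addition. Activity analysed as signal increase over DMSO baseline.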

[19] = CCTE_Mundy_HCI_hNP1_CellTiter: CCTE's Cell Titer-Glo 2 Assay in human neuroprogenitor cells for Viability, Mundy Lab (AID 2284241; active means hit-call score of the fitted dose curve at least 0.9, where 1 is the maximum)
Summary of the method: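 Viability read as luminescent ATP content (CellTiter-Glo, 30 min room temperature) twenty-four hours after dosing, relative to DMSO. Cells: WA09-derived hNP1 neuroprogenitors on poly-L-ornithine/laminin, plated 40 to 44 hours before chemical.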

Sequence of Tumor necrosis factor (Homo sapiens) (P01375 whole entry, looked up): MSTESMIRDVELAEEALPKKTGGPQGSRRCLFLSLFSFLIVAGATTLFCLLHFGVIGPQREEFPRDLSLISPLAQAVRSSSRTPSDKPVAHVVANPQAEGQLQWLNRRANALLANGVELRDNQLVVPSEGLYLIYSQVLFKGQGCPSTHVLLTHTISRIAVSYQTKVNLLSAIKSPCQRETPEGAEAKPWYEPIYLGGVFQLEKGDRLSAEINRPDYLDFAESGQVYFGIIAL

With CCOP(=S)(OCC)SCn1nnc2ccccc2c1=O the outcome [1] was “inactive”, the outcome [2] was “inactive” and the outcome [3] was “inactive”. The AC50 [4] was 24 µM (active), the outcome [5] was “inactive” and the outcome [6] was “inactive”. For the same molecule, the outcome [7] was “inactive”.
With CCCCC(CC)COP(=O)(Oc1ccccc1)Oc1ccccc1 (configuration not stated) the AC50 [1] was 20 µM (active), the AC50 [2] was 20 µM (active) and the AC50 [3] was 11.1 µM (active). The AC50 [8] was 50 µM (active), the outcome [9] was “inactive” and the outcome [10] was “inactive”. For the same molecule, the AC50 [4] was 20 µM (active), the AC50 [5] was 8.64 µM (active) and the AC50 [6] was 12.3 µM (active). The AC50 [7] was 3.97 µM (active).
In the case of O=C(O)C(F)(F)C(F)(F)C(=O)O, the outcome [1] is reported as “inactive”, the AC50 [2] is reported as 0.222 µM (active) and the outcome [2] is reported as “inactive”. The outcome [3] was “inactive”, the outcome [4] was “inactive” and the outcome [5] was “inactive”. The outcome [6] was “inactive”, the outcome [7] was “inactive” and the outcome [11] was “inactive”. The outcome [12] was “inactive”, the outcome [13] was “inactive” and the outcome [14] was “inactive”. The outcome [15] was “inactive”.
With C=CC(=O)OCC(CC)(COC(=O)C=C)COC(=O)C=C the AC50 [1] was 2.18 µM (active), the AC50 [2] was 2.61 µM (active) and the AC50 [3] was 2.5 µM (active). For the same molecule, the AC50 [4] was 1.87 µM (active), the AC50 [5] was 2.93 µM (active) and the AC50 [6] was 4.36 µM (active). For the same molecule, the AC50 [7] was 2.87 µM (active).
With CC(C)(C)c1ccccc1OP(=O)(Oc1ccccc1)Oc1ccccc1 the AC50 [1] was 24 µM (active), the AC50 [2] was 36.7 µM (active) and the AC50 [3] was 33.7 µM (active). For the same molecule, the AC50 [16] was 26.2 µM (active), the AC50 [10] was 17.5 µM (active) and the AC50 [17] was 3.09 µM (active). The AC50 [4] was 29 µM (active), the AC50 [5] was 20 µM (active) and the outcome [6] was “inactive”. The outcome [7] was “inactive”.
With O=C(O)C(F)(F)OC(F)(F)C(F)(F)OC(F)(F)C(=O)O the outcome [1] was “inactive”, the outcome [2] was “inactive” and the outcome [3] was “inactive”. The outcome [18] was “inactive”, the outcome [19] was “inactive” and the outcome [4] was “inactive”. For the same molecule, the outcome [5] was “inactive”, the outcome [6] was “inactive” and the outcome [7] was “inactive”. The outcome [11] was “inactive”, the outcome [12] was “inactive” and the outcome [13] was “inactive”. The outcome [14] was “inactive” and the outcome [15] was “inactive”.
For O=C(O)C=CC(F)(C(F)(F)F)C(F)(F)F, the outcome [1] was “inactive”, the outcome [2] was “inactive” and the outcome [3] was “inactive”. The outcome [18] was “inactive”, the outcome [19] was “inactive” and the AC50 [4] was 0.219 µM (active). For the same molecule, the outcome [4] was “inactive”, the outcome [5] was “inactive” and the outcome [6] was “inactive”. The outcome [7] was “inactive”, the outcome [11] was “inactive” and the outcome [12] was “inactive”. The outcome [13] was “inactive”, the outcome [14] was “inactive” and the outcome [15] was “inactive”.
In the case of CCOP(=S)(NC(C)C)Oc1ccccc1C(=O)OC(C)C (configuration not stated), the outcome [1] is reported as “inactive”, the outcome [2] is reported as “inactive” and the outcome [3] is reported as “inactive”. The AC50 [4] was 28.7 µM (active), the outcome [5] was “inactive” and the outcome [6] was “inactive”. For the same molecule, the outcome [7] was “inactive”.
For O=C(O)C(F)(F)OC(F)(F)C(F)(F)OC(F)(F)F, the outcome [1] was “inactive”, the outcome [2] was “inactive” and the outcome [3] was “inactive”. For the same molecule, the outcome [18] was “inactive”, the outcome [19] was “inactive” and the outcome [4] was “inactive”. For the same molecule, the outcome [5] was “inactive”, the outcome [6] was “inactive” and the outcome [7] was “inactive”. For the same molecule, the outcome [11] was “inactive”, the outcome [12] was “inactive” and the outcome [13] was “inactive”. The outcome [14] was “inactive” and the outcome [15] was “inactive”.
